Measurements as given in PubChem BioAssay (NCATS).
Records with an inconclusive call do not appear. Unmarked numbers belong to inactive results. Calls of active or inactive are those of the source. Calls come from the whole dose curve; as a rule, active = well fitted inhibition curve with a large enough effect; inconclusive = small, poorly fitted or top-dose-only effect; inactive = flat fitted curve, though single readings scatter.

Test system: CP203
Assay: qHTS profiling for inhibitors of Plasmodium falciparum proliferation (AID 504749); note: nearly all actives have a fitted effect of over 60% in size;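 for activity, negative = inhibition: 0% = DMSO vehicle and full inhibition = artemisinin control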
Settings: P. falciparum in erythrocytes, SYBR Green DNA, 72 h; series mostly up to 28.7 µM; activity, negative = inhibition: at the top concentration
From the text: NIH National Institute of Allergy and Infectious Diseases [NIAID] NIH Chemical Genomics Center [NCGC] MLPCN Grant: None Assay Provider: Xinzhuan Su, NIAID NCGC Assay Overview: Plasmodium falciparum is a virulent malarial parasite that kills 1-2 million people worldwide each year. Transmitted by mosquitoes, the sporozoite form of the parasite enters the blood stream to infect hepatocytes, where they become merozoites that infect red blood cells (erythrocytes). Within erythrocytes, merozoites begin a […] cycle of growth and division, after which the parasite is released to infect new red blood cells. Gametocytes, which form within erythrocytes as well, circulate in the bloodstream and are ingested by the mosquito, thereby completing the life cycle. To profile malarial isolates for differential chemical responses and to identify inhibitors of malarial growth, an assay that measures P. falciparum growth and replication within erythrocytes was employed. This assay uses a DNA binding fluorescent dye (SYBR Green) to detect parasite DNA following cell lysis. Because mature erythrocytes lack DNA, only Plasmodium-derived DNA is detected.
NCGC Assay Protocol Summary: The SYBR Green viability assay was adapted from a method described previously (Plouffe et al., 2008). For screening 3 ul culture medium was dispensed into 1536 well black clear bottom plates (Aurora Biotechnologies) using a Multidrop Combi (Thermo Fisher Scientific Inc.), 23 nL compounds in DMSO were added by a pin tool (Kalypsys), and 5 ul of erythrocytes infected with P. falciparum (0.3% parasitemia, 2.5% hematocrit final concentration) were added. The plates were incubated at 37 C in a humidified incubator in 5% CO2 for 72 h, and 2 ul lysis buffer (20 mM Tris HCl, 10 mM EDTA, 0.16% saponin, 1.6% triton X, 10X SYBR Green I supplied as 10,000X […] by Invitrogen) was added to each well. The plates were mixed for 25 sec with gentle shaking and incubated overnight at room temperature in the dark. The following morning, fluorescence intensity at 485(14) nm excitation and 535(25) nm emission wavelengths was measured on an EnVision (Perkin Elmer) plate reader. Plate reads were normalized relative to the control inhibitor (0.29 uM artemisinin) and vehicle (DMSO) wells present on each plate and then corrected by an algorithm using vehicle-only control plates at the beginning and end of the compound plate stack.
Potency is the fitted concentration of half-maximal effect.

Compound	activity, negative = inhibition [%]	Potency
CN1CCC(OC(=O)C(Oc2ccc(Cl)cc2)Oc2ccc(Cl)cc2)CC1	22	–
CCCCCCCCCCCCCCCCCCCCCC(=O)Nc1ccn([C@@H]2O[C@H](CO)[C@@H](O)[C@@H]2O)c(=O)n1	-1.91	–
NC(=O)[C@H]1O[C@@H](O)[C@H](O)[C@@H](O)[C@@H]1O	5.08	–
CNC(=O)OCc1cccc(COC(=O)NC)n1	-1.28	–
Cn1c(=O)c2c(ncn2CCOC(=O)C(C)(C)Oc2ccc(Cl)cc2)n(C)c1=O	-14.9	–
Cn1cc(NC(=O)c2cc(NC(=O)c3cc(NC=O)cn3C)cn2C)cc1C(=O)NCCC(=N)N	–	12 µM (active)
CCCCC(CC)COS(=O)(=O)O (stereo not given)	-1.86	–
O=C1CCC(c2ccccc2)(C2CCN(Cc3ccccc3)CC2)C(=O)N1 (stereo not given)	-12.3	–
C(=C\c1ccncc1)/c1ccccc1	0.0883	–
C[C@H]1O[C@@H](O[C@H]2[C@@H](O)C[C@H](O[C@H]3[C@@H](O)C[C@H](O[C@H]4CC[C@@]5(C)[C@H](CC[C@@H]6[C@@H]5C[C@@H](O)[C@]5(C)[C@@H](C7=CC(=O)OC7)CC[C@]65O)C4)O[C@@H]3C)O[C@@H]2C)C[C@H](O)[C@@H]1O	-10.2	–
CCCC(=O)O	-1.59	–
COc1ccc(C(=O)c2ccc(C)cc2)c(O)c1	-1.4	–
[O]=[Bi][O]C(=O)[O][Bi]=[O]	-0.189	–
NCCN	2.08	–
C[C@@](Cc1ccc(O)c(O)c1)(NN)C(=O)O	-1.94	–
CC(=O)Nc1ccc(NC(=S)NC(=O)c2ccc(C(C)(C)C)cc2)cc1	4.28	–
COc1ccc(/C=C/C(=O)OCCC(C)C)cc1	-7.64	–
CC(C)c1ncc([N+](=O)[O-])n1C	-0.763	–
CCc1ccc(S(=O)(=O)O)cc1	-0.45	–
Cc1cc(=O)c(C(=O)N[C@@H](C(=O)N[C@@H]2C(=O)N3C(C(=O)O)=C(CSc4nnnn4C)CS[C@H]23)c2ccc(O)cc2)c[nH]1	-6.36	–

Compound	activity, negative = inhibition [%]	Potency
O[C@@H]([C@H](O)[C@H](O)CBr)[C@H](O)CBr	-1.45	–
O=C(/C=C/c1cccc(F)c1)NC1CC1	8.51	–
CCCCCCCCCCCC(=O)N(CCO)CCO	1.13	–
CC1=CC(=C(c2ccc(N)cc2)c2ccc(N)cc2)C=CC1=N	–	4.26 µM (active)
c1ccc2ccccc2c1	-4.24	–
CN(C)CCCSc1ccccc1NC(=O)/C=C/c1ccccc1	-15	–
CC1=CC(=O)NS(=O)(=O)O1	10.7	–
CC(C)(C)c1ccc2c(S(=O)(=O)O)c(C(C)(C)C)ccc2c1	0.392	–
CCCCCCCCCCCCOCCCN	4.72	–
S=C1SCN(Cc2ccccc2)CN1Cc1ccccc1	-9.3	–
O=C(O)COc1ccc(CCNS(=O)(=O)c2ccccc2)s1	2.77	–
CN=C1C=CC(=C(c2ccc(N(C)C)cc2)c2ccc(N(C)C)cc2)C=C1	–	1.2 µM (active)
CC(CCc1ccc(O)cc1)NCC(O)c1ccc(O)cc1 (stereo not given)	2.07	–
COc1ccccc1N1CCN(CCCC(=O)c2ccc(F)cc2)CC1	-5.37	–
CCC(Cc1c(I)cc(I)c(O)c1I)C(=O)O (stereo not given)	-1.51	–
Nc1ncnc2c1ncn2[C@H]1CC[C@@H](CO)O1	4.59	–
Cc1cc(C)c(NC(=O)C[C@H](CC(=O)O)c2cccc3ccccc23)c(C(=O)N2CCC3(CCCC3)CC2)c1	-12.6	–
COC(=O)CCC[N+](C)(C)C	11.8	–
O=C(O)CC/C=C\CC[C@@H]1[C@@H](N2CCCCC2)[C@@H](O)C[C@@H]1OCc1ccc(-c2ccccc2)cc1	-1.96	–
Cn1c(O)c(N=NC(N)=S)c2ccccc21	-10.8	–
